# Reference: PMC4336329 (PLoS ONE, 2015)
# About 2,200 (0.71%) of roughly 310,000 compounds showed an effect of 50% or more. Effects have a minus sign here. Shown is part of a subset that was picked to be rich in strong results.
# Target: human ether-à-go-go-related gene (hERG) potassium channel (human, UniProt Q12809)
# Test: primary screen, population patch clamp on CHO cells stably expressing hERG; higher = less effect of the substance
# human ether-à-go-go-related gene (hERG) potassium channel, sequence (Q12809 whole entry, looked up): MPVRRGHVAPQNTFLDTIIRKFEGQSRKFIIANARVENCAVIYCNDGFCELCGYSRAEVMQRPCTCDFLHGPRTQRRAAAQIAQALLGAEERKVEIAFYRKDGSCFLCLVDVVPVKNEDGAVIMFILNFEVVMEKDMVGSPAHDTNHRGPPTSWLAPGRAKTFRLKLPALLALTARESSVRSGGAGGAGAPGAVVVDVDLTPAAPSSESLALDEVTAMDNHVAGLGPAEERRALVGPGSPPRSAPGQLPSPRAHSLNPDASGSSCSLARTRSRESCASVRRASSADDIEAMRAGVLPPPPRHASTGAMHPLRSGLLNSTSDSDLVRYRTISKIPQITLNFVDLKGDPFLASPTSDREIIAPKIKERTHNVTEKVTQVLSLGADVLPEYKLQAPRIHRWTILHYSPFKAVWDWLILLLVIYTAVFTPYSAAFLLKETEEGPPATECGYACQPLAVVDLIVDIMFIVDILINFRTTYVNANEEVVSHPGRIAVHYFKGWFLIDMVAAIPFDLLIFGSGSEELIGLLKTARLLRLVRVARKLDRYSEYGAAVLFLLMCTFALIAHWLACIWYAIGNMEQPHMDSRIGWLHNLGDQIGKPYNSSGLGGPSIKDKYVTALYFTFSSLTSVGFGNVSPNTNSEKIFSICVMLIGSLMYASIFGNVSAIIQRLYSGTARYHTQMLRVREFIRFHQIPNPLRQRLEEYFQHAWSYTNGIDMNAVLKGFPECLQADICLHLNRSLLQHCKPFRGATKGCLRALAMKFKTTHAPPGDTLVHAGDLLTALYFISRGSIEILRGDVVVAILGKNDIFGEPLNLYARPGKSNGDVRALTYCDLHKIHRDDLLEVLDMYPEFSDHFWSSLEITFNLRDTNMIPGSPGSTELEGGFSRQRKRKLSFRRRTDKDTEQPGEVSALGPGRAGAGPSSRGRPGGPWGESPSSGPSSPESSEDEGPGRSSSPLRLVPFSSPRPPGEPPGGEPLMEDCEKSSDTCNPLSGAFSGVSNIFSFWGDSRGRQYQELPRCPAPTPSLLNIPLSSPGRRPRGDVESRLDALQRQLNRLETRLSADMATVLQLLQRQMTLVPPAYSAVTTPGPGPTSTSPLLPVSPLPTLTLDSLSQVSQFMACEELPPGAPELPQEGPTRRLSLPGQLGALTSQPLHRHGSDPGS
row,SMILES,"hERG current change (%, negative = inhibition) at 1uM [%]"
1,Cc1ccccc1N1CCN(CCCN2C(=O)CC(=C(c3ccccc3)c3ccccc3)C2=O)CC1,3.79
2,COc1ccc(CNC(=O)c2cc3c(=O)n4cccc(C)c4nc3n(CC3CCCO3)c2=N)cc1 (centres unmarked),-83.8
3,O=C(NCCCN1CCOCC1)C1(c2ccccc2)CCOCC1,19.2
4,CC(=O)c1nc2ccccc2n1Cc1ccccc1,9.31
5,O=C1c2ccc3c4c(ccc(c24)C(=O)N1NC(=O)C(F)(F)F)CC3,10.1
6,O=C1CC2(CCN(C(=O)c3cccc(Br)c3)CC2)Oc2ccccc21,-56
7,COC(=O)c1[nH]c2ccc(Cl)cc2c1NC(=O)CCN1CCOCC1,9.37
8,Cl.N=c1ccn(Cc2ccccc2Cl)cc1,16.8
9,COCCc1ncc(CN2CCC(C(=O)Nc3ccc(-n4cccn4)cc3)CC2)cn1,-5.56
10,Cc1cc(N2CCC(C)CC2)nc2ccc(N3C(=O)CCC3=O)cc12,9.64
11,Cc1cc(OCC(=O)NC(Cc2c[nH]c3ccc(O)cc23)C(=O)O)c2c(C)c(C)c(=O)oc2c1 (centres unmarked),14.5
12,O=C(/C=C/c1cccc([N+](=O)[O-])c1)OC1CCCCC1=O (centres unmarked),9.96
13,CC[C@@H]1CN(C)[C@H]2Cc3c([nH]c4ccccc34)C(=O)C[C@@H]1[C@@H]2C(=O)OC,11.8
14,CCC(C)N(C)Cc1cccc(C2(O)CCN(S(=O)(=O)c3ccc(F)c(C)c3)CC2)c1 (centres unmarked),-71.2
15,O=C(NCCN1CCOCC1)c1ccc(CS(=O)(=O)c2ccc(Br)cc2)o1,-0.189
16,CCC1(CC)NC(=O)N(CC(=O)OCC(=O)Nc2ccc(F)c(F)c2F)C1=O,4.85
17,N#C/C(=C/c1ccc(N2CCCCCC2)o1)c1ccc(F)cc1,16.2
18,Cc1oc(-c2cccc(F)c2)nc1CN1CCCCC1CCc1ccccn1 (centres unmarked),-89.5
19,OC(COC(c1ccc(Cl)cc1)c1ccc(Cl)cc1)CN1CCCC1 (centres unmarked),-75.2

row,SMILES,"hERG current change (%, negative = inhibition) at 1uM [%]"
1,COc1ccccc1-n1cnc(N)c1C(C)=O,6.83
2,CCC(=O)c1ccc(N2CCN(C(=O)COc3ccccc3F)CC2)c(F)c1,-19.1
3,COc1ccc(-n2c(SCC(=O)NCc3cccs3)nnc2-c2ccoc2C)cc1,-55.9
4,CCN(CC)S(=O)(=O)c1ccc(Cl)c(C(=O)Nc2nncs2)c1,15.1
5,CC(C(=O)N1CCCC1)N(c1ccccc1)S(C)(=O)=O (centres unmarked),20.3
6,CN=C1S/C(=C\c2ccc(O)c(OC)c2)C(=O)N1C,14
7,NC(=O)c1ccccc1NC(=S)NC(=O)CCc1ccccc1,6.72
8,COc1ccc(CN2CCCN(S(=O)(=O)c3ccc(Br)cc3)CC2)cc1,-75.6
9,Cl.OCCN1C2=NCCCN2c2ccccc21,10.3
10,CC(CNC(=O)c1ccc(C#N)cc1)NC(=O)c1ccc(C#N)cc1 (centres unmarked),-81.9
11,COCc1cc(=O)[nH]c(Nc2nc(C)c3ccccc3n2)n1,6.35
12,CCNS(=O)(=O)c1ccc(CCC(=O)N2CCN(c3cc(Cl)ccc3C)CC2)cc1,12.4
13,Cc1cc(C)c(-c2cc(C(F)(F)F)no2)c(=O)[nH]1,12.2
14,Cc1cccn2c(=O)c3cc(S(=O)(=O)c4ccc(Br)cc4)c(=N)n(C4CCCC4)c3nc12,14.5
15,Cc1cc(C(=O)NC2CC(C)(C)Cc3c2cnn3-c2cccc(F)c2)nn1C (centres unmarked),9.79
16,Cc1nc(C)c(C(=O)Nc2nc3c(C)cccc3s2)o1,-4.12
17,O=C1CCC(/C=C/c2ccccc2)=NN1Cc1ccc(Cl)c(Cl)c1,2.78
18,Cc1c(CN(C)C)c2c(n1Cc1ccccc1)C(=O)c1ccc(Br)cc1-2.Cl,-16.4
19,CC(=O)Nc1ccc(-c2nnn(CC(=O)c3ccccc3)n2)cc1Cl,8.22

row,SMILES,"hERG current change (%, negative = inhibition) at 1uM [%]"
1,CCOc1ccc(CN(C)CC(=O)c2c(N)n(Cc3ccccc3)c(=O)n(CC)c2=O)cc1OC,-82.5
2,N#Cc1nc(COc2cccc(Cl)c2)oc1NCc1ccco1,-1.39
3,Cc1ccc(C#CC[N+]2(C)CCCCC2)cc1.[Br-],14.2
4,O=C(Nc1ccc(Cl)cc1)Nc1ccc2c(c1)OCO2,12.5
5,COc1ccc(OCC(=O)Nc2ccc3c(c2)OCO3)cc1,11.7
6,Cc1ccc(/C=N/Nc2nnc(Cl)c3ccccc23)cc1,-1.46
7,CN(C)C1=NC[C@H](Cc2ccccc2)N1CCC1CCCC1,-19.7
8,COc1cc(/C=C2/C(=O)NN(c3ccc(F)cc3)C2=O)cc([N+](=O)[O-])c1O,8.07
9,Cc1ccc(Cn2cccc(NC(=O)CCC3CCCC3)c2=O)cc1,1.91
10,CCN(CC)CCNC(C(=O)Nc1cc(C(F)(F)F)ccc1Cl)c1ccccc1 (centres unmarked),-85.3
11,CC(=O)C[C@H]1c2ccccc2S(=O)(=O)N1C1CCCC1,14.6
12,CCN(CC)C(=O)C1CCN(S(=O)(=O)c2ccc(-n3cnnn3)cc2)CC1,3.52
13,CC(C)(C)NCC(O)(c1ccc(Cl)cc1)c1ccc(Cl)cc1,13
14,COCCN(CC1CCCN(C2Cc3ccccc3C2)C1)C(=O)CSC (centres unmarked),7.99
15,COc1cc(C(CCN2CCCC2)c2c(OC)cc(OC)c3ccc(=O)oc23)cc(OC)c1OC (centres unmarked),-26.2
16,O=C1CCC([N+](=O)[O-])C(c2cc(Br)ccc2F)N1 (centres unmarked),14.5
17,N#Cc1nc(COc2ccccc2)oc1N1CCN(Cc2ccccc2)CC1,-3.01
18,Cl.N=c1n(Cc2ccc(Cl)cc2)c2ccccc2n1CC(O)COc1ccccc1 (centres unmarked),-17.1
